Experimental findings from PubChem BioAssay (EPA / NIEHS) are described below.

The source made the active and inactive calls. How the source made its calls: active means hit-call score of the fitted dose curve at least 0.9, where 1 is the maximum; inactive means score below 0.9.

A word on the AC50: it is the midpoint of the concentration-response curve, whichever way the signal moves.

Experiment [1] addresses Bile acid receptor (Homo sapiens) (UniProt Q96RI1). Briefly: ATG_IR1_CIS: Attagene CIS-FACTORIAL HepG2 Assay for human Nuclear Receptor Subfamily 1 Group H Member 4 (NR1H4), IR1 submotif (AID 2282946). Particulars: IR1 reporter transcription, actives raise or lower the signal. In a few lines: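 Fluorescence of capillary-separated, HpaI-digested RT-PCR reporter products gave IR1-element mRNA induction in HepG2 cells 24 h after dosing. Endogenous transcription factors drove the cis-regulated reporters; activity was fitted bidirectionally against DMSO.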

A short description of experiment [2]: ATG_GRE_CIS: Attagene CIS-FACTORIAL HepG2 Assay for human Glucocorticoid Response Elements (GRE) (AID 2282947). Particulars: HepG2 GRE cis-reporter, Attagene multiplex mRNA; actives raise or lower the signal. The gist of the method:
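Read-out: fluorescent reporter-transcript fragments separated by capillary electrophoresis after RT-PCR. Transiently transfected HepG2 cells carrying cis-element-driven reporter units were dosed for 24 h; gain or loss of signal fitted against DMSO control.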

Experiment [3] in a line: ATG_ISRE_CIS: Attagene CIS-FACTORIAL HepG2 Assay for human Interferon Regulatory Factor 1 (IRF1) binding to an Interferon-Stimulated Response Element (ISRE) (AID 2282948). The note with it: HepG2 ISRE cis-reporter (Attagene), mRNA transcription readout; actives raise or lower the signal. The gist of the method: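 Uses HepG2 liver cells transfected with cis-regulated reporters and measures mRNA 24 h post-dosing through RT-PCR, primer-extension labelling and capillary electrophoresis, with DMSO as negative control.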

Experiment [4] is described as follows: ATG_M_32_CIS: Attagene CIS-FACTORIAL HepG2 Assay for M32 Transcription Factor (Internal Marker) (AID 2282949).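 Further: background control marker of the multiplexed CIS panel rather than a real target.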 Particulars: HepG2 Attagene cis-factorial M32 reporter, mRNA; actives raise or lower the signal. The gist of the method: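 Using DMSO as baseline, bidirectional curve fits were applied to reporter mRNA signals. These came from transiently transfected HepG2 cells exposed for 24 h, with RNA analysed by RT-PCR, FAM primer extension, HpaI digestion and CE.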

Experiment [5] in a line: ATG_M_06_CIS: Attagene CIS-FACTORIAL HepG2 Assay for M06 Transcription Factor (Internal Marker) (AID 2282950). The note with it: HepG2 Attagene CIS-FACTORIAL M06 internal marker reporter; actives raise or lower the signal. In a few lines: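 Read-out is fluorescence of labelled reporter cDNA fragments resolved by capillary electrophoresis after RT-PCR. Cells: HepG2 carrying transfected cis-promoter reporter units, treated 24 h. Gain or loss of signal fitted relative to DMSO.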

The target of experiment [6] is Hypoxia-inducible factor 1-alpha (Homo sapiens) (UniProt Q16665). In words: ATG_HIF1a_CIS: Attagene CIS-FACTORIAL HepG2 Assay for human Hypoxia Inducible Factor 1 (HIF1A) (AID 2282951). The note with it: HepG2 Attagene cis-factorial HIF1a reporter transcription; actives raise or lower the signal. In a few lines: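 Dosed 24 h, transfected HepG2 cells yielded total RNA whose reporter transcripts were RT-PCR-amplified and sized by capillary electrophoresis using fluorescent labelling; DMSO defined baseline, with gain and loss of signal both fitted.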
Sequence of Hypoxia-inducible factor 1-alpha (Homo sapiens) (Q16665 whole entry, looked up): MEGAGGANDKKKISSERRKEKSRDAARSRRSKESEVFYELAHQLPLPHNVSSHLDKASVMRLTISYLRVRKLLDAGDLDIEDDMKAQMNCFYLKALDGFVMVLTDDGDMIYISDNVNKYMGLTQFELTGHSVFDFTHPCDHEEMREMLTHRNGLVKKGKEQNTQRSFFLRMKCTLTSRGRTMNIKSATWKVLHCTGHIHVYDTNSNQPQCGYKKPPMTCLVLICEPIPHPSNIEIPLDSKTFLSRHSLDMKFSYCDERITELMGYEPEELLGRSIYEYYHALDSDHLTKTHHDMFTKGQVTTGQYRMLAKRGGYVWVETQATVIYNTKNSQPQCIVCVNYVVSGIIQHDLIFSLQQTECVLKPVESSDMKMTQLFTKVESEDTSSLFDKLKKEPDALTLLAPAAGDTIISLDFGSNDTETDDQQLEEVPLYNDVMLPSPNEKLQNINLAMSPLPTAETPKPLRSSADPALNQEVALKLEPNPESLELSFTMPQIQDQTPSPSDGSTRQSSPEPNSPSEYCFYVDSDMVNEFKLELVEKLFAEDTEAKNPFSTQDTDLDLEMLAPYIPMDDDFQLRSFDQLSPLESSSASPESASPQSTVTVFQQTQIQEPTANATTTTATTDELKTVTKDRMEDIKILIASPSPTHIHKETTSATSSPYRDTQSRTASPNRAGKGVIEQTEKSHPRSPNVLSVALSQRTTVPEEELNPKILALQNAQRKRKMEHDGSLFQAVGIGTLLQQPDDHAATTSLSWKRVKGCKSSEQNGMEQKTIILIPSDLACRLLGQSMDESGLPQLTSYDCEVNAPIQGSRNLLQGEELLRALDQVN

For experiment [7], the target named is Hepatocyte nuclear factor 6 (Homo sapiens) (UniProt Q9UBC0). In words: ATG_HNF6_CIS: Attagene CIS-FACTORIAL HepG2 Assay for human Hepatocyte Nuclear Factor 6 (HNF6) (AID 2282952). The note with it: HepG2 Attagene cis-factorial HNF6 reporter transcription; actives raise or lower the signal. In a few lines:
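Endogenous transcription factor activity in human HepG2 liver cells was captured through cis-regulated reporter constructs. After 24 h treatment, reporter mRNA was measured by RT-PCR with capillary electrophoresis, and activity was fitted in both directions relative to DMSO.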

The nature of experiment [8]: ATG_MRE_CIS: Attagene CIS-FACTORIAL HepG2 Assay for human Metal Responsive Element (MRE) (AID 2282954). Particulars: HepG2 MRE cis-reporter transcription, Attagene multiplex; actives raise or lower the signal. In a few lines:
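RT-PCR/capillary electrophoresis readout of reporter mRNA, 24 h post-dosing, in HepG2 cells transfected with multiplexed cis-regulated reporter constructs. Gain or loss of signal fitted bidirectionally against DMSO baseline.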

Experiment [9] addresses Paired box protein Pax-6 (Homo sapiens) (UniProt P26367). Briefly: ATG_Pax6_CIS: Attagene CIS-FACTORIAL HepG2 Assay for human Paired Box 6 (PAX6) (AID 2282956). The note with it: HepG2 CIS-FACTORIAL PAX6 reporter transcription, RNA readout; actives raise or lower the signal. In a few lines: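 DMSO-referenced bidirectional fits of reporter mRNA fluorescence; HepG2 with transient cis-promoter MRTUs, 24 h post-dose, RT-PCR plus capillary electrophoresis detection.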

The nature of experiment [10]: ATG_PXRE_CIS: Attagene CIS-FACTORIAL HepG2 Assay for human Pregnane X Receptor Element (PXRE) (AID 2282957). Particulars: HepG2 Attagene CIS-FACTORIAL PXRE reporter, mRNA; actives raise or lower the signal. In a few lines:
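Endogenous transcription factor activity in HepG2 was gauged through induction of reporter mRNA driven by a cis-regulating promoter element, sampled 24 h post-treatment. Activity was fitted in both directions against DMSO negative control.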

The nature of experiment [11]: ATG_Sox_CIS: Attagene CIS-FACTORIAL HepG2 Assay for human SRY-box transcription factor (SOX) (AID 2282960). Particulars: HepG2 Attagene cis-factorial SOX reporter, mRNA; actives raise or lower the signal. In a few lines:
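Gain- or loss-of-signal endpoint, fitted bidirectionally with DMSO as negative control. Based on reporter mRNA from transfected HepG2 cells harvested 24 h post-treatment and quantified via RT-PCR and capillary electrophoresis.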

The target in experiment [12] is Transcription factor Sp1 (Homo sapiens) (UniProt P08047). In words: ATG_Sp1_CIS: Attagene CIS-FACTORIAL HepG2 Assay for human Specificity Protein 1 (Sp1) (AID 2282961). Particulars: HepG2 Sp1 cis-reporter transcription, actives raise or lower the signal. The gist of the method: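 Endpoint reflects endogenous Sp1 transcriptional activity, not an exogenous fusion protein: HepG2 cells with transfected cis-regulated reporters, 24 h dosing, RT-PCR/capillary electrophoresis mRNA read-out, DMSO-normalised bidirectional fit.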
Sequence of Transcription factor Sp1 (Homo sapiens) (P08047 whole entry, looked up, the tested form may be a part): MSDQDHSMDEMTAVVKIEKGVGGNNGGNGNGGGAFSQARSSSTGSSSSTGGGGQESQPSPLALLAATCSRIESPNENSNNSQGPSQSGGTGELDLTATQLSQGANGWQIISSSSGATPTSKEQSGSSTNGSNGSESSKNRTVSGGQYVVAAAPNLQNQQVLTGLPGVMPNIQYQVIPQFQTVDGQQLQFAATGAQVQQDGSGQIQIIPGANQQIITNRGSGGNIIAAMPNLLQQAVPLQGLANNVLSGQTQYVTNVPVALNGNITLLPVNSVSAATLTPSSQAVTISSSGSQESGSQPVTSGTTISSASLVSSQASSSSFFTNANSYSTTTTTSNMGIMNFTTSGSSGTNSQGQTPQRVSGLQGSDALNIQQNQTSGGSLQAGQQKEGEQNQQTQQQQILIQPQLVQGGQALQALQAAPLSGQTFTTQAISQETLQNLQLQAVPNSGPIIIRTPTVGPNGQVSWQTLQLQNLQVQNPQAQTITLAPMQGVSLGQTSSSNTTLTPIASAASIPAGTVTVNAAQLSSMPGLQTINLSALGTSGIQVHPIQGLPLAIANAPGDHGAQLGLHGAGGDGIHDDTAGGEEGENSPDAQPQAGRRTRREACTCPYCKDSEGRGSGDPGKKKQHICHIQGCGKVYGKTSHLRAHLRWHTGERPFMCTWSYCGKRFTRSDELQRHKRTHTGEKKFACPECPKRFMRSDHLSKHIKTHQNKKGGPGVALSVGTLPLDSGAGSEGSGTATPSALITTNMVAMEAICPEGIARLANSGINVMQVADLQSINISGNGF

Experiment [13] is described as follows: ATG_SREBP_CIS: Attagene CIS-FACTORIAL HepG2 Assay for human Sterol Regulatory Element Binding (SREBP) (AID 2282962). Particulars: HepG2 Attagene cis-factorial SREBP reporter, mRNA; actives raise or lower the signal. The gist of the method:
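In this cis-format assay, HepG2 liver cells express reporters controlled by promoter elements responsive to native transcription factors. Exposure lasts 24 h; reporter mRNA fluorescence from capillary electrophoresis gives the signal, fitted bidirectionally against DMSO.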

The target in experiment [14] is Signal transducer and activator of transcription 3 (Homo sapiens) (UniProt P40763). Briefly: ATG_STAT3_CIS: Attagene CIS-FACTORIAL HepG2 Assay for human Signal Transducer and Activator of Transcription 3 (STAT3) (AID 2282963). The note with it: HepG2, Attagene cis-factorial STAT3 reporter transcription; actives raise or lower the signal. The gist of the method: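 Readout: fluorescent reporter mRNA fragments resolved by capillary electrophoresis. Setup: HepG2 transfected with MRTUs reporting endogenous transcription-factor activity, dosed 24 h. Gain or loss of signal fitted bidirectionally against DMSO control.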
Sequence of Signal transducer and activator of transcription 3 (Homo sapiens) (P40763 whole entry, looked up, the tested form may be a part): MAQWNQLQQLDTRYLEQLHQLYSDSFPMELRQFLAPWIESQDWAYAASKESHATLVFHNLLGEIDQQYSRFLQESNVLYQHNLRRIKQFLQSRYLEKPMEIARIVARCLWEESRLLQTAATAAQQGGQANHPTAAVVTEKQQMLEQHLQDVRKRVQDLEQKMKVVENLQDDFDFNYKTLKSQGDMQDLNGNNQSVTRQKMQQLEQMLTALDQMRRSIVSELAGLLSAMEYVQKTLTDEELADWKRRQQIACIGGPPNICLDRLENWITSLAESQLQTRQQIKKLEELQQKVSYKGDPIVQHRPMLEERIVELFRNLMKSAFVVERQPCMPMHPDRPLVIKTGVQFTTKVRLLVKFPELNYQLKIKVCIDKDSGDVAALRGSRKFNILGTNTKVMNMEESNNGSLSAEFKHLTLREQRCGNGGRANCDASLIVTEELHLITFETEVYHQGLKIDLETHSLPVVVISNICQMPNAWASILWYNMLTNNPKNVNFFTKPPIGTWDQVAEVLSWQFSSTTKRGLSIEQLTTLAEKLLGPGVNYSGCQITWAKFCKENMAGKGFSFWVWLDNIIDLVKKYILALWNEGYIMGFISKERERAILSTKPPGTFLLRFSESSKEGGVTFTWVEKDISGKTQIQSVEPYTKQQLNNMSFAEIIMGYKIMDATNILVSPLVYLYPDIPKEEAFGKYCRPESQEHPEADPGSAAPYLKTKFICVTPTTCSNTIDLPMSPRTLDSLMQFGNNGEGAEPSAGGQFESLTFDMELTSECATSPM

The nature of experiment [15]: ATG_TA_CIS: Attagene CIS-FACTORIAL HepG2 Assay for human TA Basal Promoter (AID 2282964). The note with it: HepG2 Attagene CIS-factorial TA basal promoter reporter; actives raise or lower the signal. The gist of the method:
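Read-out: fluorescent reporter-transcript fragments resolved by capillary electrophoresis after RT-PCR and HpaI digestion. Source: HepG2 cells carrying transiently transfected multi-reporter cis constructs, treated 24 h. Endpoint fitted bidirectionally relative to DMSO.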

The nature of experiment [16]: ATG_TCF_b_cat_CIS: Attagene CIS-FACTORIAL HepG2 Assay for human T-Cell-Factor with beta-catenin (TCF/b-cat) (AID 2282965). The note with it: HepG2 TCF/beta-catenin cis-reporter transcription, actives raise or lower the signal. In a few lines: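 HepG2, transient MRTU transfection, cis-element-driven reporters (endogenous TFs). 24 h compound exposure. Readout: reporter mRNA by RT-PCR + 6-FAM primer extension, HpaI digest, capillary electrophoresis. Gain/loss fit vs DMSO baseline.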

Experiment [17] concerns the target Heat shock factor protein 1 (Homo sapiens) (UniProt Q00613). Briefly: ATG_HSE_CIS: Attagene CIS-FACTORIAL HepG2 Assay for human Heat Shock Transcription Factor 1 (HSE) (AID 2282953). The note with it: HepG2 HSE cis-reporter, Attagene RNA transcription; actives raise or lower the signal. The gist of the method: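 HepG2, transient MRTU transfection, cis-promoter reporters (endogenous TF activity). 24 h compound. RNA → oligo(dT) RT → PCR → 6-FAM primer extension → HpaI cut → CE. Bidirectional fit vs DMSO.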

The nature of experiment [18]: ATG_PPRE_CIS: Attagene CIS-FACTORIAL HepG2 Assay for human Peroxisome Proliferator-activated Response Element (PPRE) (AID 2282958). Particulars: HepG2 PPRE cis-element reporter, Attagene transcription factor profiling; actives raise or lower the signal. In a few lines: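 Measured endpoint: PPRE-controlled reporter mRNA, detected by RT-PCR and capillary electrophoresis fluorescence, from transiently transfected HepG2 cells 24 h after dosing. Curves fitted in both directions using DMSO baseline.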

Experiment [19] can be described thus: ATG_RORE_CIS: Attagene CIS-FACTORIAL HepG2 Assay for human RAR-related Orphan Receptor Element (RORE) (AID 2282959). Particulars: HepG2 Attagene cis-factorial RORE reporter, mRNA; actives raise or lower the signal. In a few lines:
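Transiently transfected HepG2 reporter cells were treated 24 h. Reporter transcripts were detected by RT-PCR and capillary electrophoresis, with bidirectional fitting against DMSO.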

Experiment [20] is described as follows: ATG_PBREM_CIS: Attagene CIS-FACTORIAL HepG2 Assay for human Phenobarbital-responsive Enhancer Module (PBREM) (AID 2282955). The note with it: HepG2 PBREM cis-reporter, Attagene multiplexed transcription; actives raise or lower the signal. In a few lines:
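Transfected liver-derived HepG2 cells exposed 24 h; PBREM reporter transcript quantified via RT-PCR and capillary electrophoresis, with activity in either direction referenced to DMSO.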

Sequence of Bile acid receptor (Homo sapiens) (Q96RI1 whole entry, looked up): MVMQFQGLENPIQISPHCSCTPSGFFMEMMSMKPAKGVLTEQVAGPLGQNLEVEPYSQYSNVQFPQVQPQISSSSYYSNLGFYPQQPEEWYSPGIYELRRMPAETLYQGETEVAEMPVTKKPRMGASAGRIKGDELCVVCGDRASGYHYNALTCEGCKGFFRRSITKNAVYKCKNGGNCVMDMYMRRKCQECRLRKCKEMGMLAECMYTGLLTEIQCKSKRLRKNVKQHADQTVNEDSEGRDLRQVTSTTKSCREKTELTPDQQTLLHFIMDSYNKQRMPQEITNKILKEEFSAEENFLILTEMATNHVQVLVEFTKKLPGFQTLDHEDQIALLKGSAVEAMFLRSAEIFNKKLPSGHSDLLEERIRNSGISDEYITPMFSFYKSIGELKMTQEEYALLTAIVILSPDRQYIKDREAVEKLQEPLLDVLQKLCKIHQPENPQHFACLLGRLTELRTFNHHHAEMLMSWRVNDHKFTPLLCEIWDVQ
Sequence of Paired box protein Pax-6 (Homo sapiens) (P26367 whole entry, looked up): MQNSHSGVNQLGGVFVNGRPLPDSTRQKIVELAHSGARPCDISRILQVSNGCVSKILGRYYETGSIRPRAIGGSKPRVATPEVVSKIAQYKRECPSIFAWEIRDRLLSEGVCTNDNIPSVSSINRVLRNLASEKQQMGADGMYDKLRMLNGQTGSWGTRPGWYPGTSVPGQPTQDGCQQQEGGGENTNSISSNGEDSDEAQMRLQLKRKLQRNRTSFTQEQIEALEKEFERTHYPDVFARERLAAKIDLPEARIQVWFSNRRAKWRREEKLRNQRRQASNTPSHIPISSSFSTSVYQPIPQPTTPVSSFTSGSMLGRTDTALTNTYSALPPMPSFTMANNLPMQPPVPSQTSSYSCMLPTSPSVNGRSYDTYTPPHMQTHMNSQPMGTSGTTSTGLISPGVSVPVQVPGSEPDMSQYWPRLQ
Sequence of Hepatocyte nuclear factor 6 (Homo sapiens) (Q9UBC0 whole entry, looked up): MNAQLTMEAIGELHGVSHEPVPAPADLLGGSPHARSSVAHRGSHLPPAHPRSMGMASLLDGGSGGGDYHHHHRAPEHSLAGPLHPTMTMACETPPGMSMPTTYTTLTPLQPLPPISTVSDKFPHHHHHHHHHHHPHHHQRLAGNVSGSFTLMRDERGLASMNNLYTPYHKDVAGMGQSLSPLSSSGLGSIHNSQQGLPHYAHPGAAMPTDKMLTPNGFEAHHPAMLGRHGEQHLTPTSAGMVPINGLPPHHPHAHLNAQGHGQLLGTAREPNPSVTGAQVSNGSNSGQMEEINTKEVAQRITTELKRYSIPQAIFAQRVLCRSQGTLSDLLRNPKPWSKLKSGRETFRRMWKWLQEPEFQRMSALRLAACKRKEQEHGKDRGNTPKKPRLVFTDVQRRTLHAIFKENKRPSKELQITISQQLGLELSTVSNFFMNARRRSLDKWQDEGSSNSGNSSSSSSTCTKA
Sequence of Heat shock factor protein 1 (Homo sapiens) (Q00613 whole entry, looked up): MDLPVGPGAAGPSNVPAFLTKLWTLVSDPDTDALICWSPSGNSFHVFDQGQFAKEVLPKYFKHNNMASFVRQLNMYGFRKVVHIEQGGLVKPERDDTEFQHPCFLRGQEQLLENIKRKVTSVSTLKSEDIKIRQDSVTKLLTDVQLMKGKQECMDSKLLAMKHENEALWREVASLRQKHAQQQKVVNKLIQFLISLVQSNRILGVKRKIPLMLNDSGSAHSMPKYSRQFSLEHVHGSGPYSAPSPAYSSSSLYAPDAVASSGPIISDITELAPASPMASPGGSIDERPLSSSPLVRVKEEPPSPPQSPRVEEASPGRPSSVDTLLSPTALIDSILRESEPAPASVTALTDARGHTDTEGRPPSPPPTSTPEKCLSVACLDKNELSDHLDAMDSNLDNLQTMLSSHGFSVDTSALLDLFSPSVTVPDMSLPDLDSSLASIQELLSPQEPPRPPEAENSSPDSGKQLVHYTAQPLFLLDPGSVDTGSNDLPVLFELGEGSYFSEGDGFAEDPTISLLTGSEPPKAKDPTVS

Turning to `CCCCC(CC)COC(=O)c1ccc(O)cc1` (configuration not stated), the result in experiment [1], in [2], in experiment [3], in experiment [4], in [5] and in [6] was inactive. Further, the call in [7], in [8], in experiment [9], in experiment [11], in experiment [12] and in [13] was inactive. The compound was called inactive in experiment [14], in [15] and in experiment [16]. Moreover, in experiment [10], the half-maximal activity concentration (AC50) was 11.1 µM (active).
Turning to `Nc1ccc(Cl)c([N+](=O)[O-])c1`, the compound was classed as inactive in [1], in experiment [2], in experiment [3], in experiment [4], in [5] and in experiment [6]. Further, the result in [7], in experiment [17], in experiment [8], in experiment [9], in experiment [18] and in [19] was inactive. In addition, the outcome in experiment [12], in experiment [13], in [14] and in experiment [15] was inactive. Further, the concentration at half-maximal activity (AC50) in [10] is 37.6 µM (active).
`CC1(C)O[C@@H]2C[C@H]3[C@@H]4CCC5=CC(=O)C=C[C@]5(C)[C@@]4(F)[C@@H](O)C[C@]3(C)[C@]2(C(=O)CO)O1`: the outcome in experiment [1], in [3], in experiment [4], in experiment [5], in [7] and in [8] was inactive. In addition, the result in experiment [9], in experiment [18], in experiment [19], in experiment [11], in experiment [12] and in [13] was inactive. Moreover, the call in experiment [14], in experiment [15] and in experiment [16] was inactive. In addition, the AC50 in [2] was 0.419 µM (active); in [10], 13.8 µM (active).
`CCCCCCCCCC(C)C=O` (configuration not stated): the call in experiment [1], in experiment [2], in experiment [3], in experiment [4], in experiment [5] and in experiment [7] was inactive. In addition, the compound was classed as inactive in experiment [8], in experiment [20], in experiment [9], in experiment [19], in experiment [11] and in [12]. Besides, the compound was classed as inactive in [13], in experiment [14], in [15] and in experiment [16]. Moreover, in experiment [10], the half-maximal activity concentration (AC50) was 51.1 µM (active).
